Our source for the growth values is the supplement of paper PMC9262897, “Low-cost anti-mycobacterial drug discovery using engineered E. coli” (Nature Communications, 2022).

Each structure is given as a SMILES string. Structures can show the parent of a compound that is named as a salt. ± gives the standard deviation of the averaged measurements.

For the first assay, the system named is E. coli TESEC Mtb DapB. Put plainly: growth (OD600 after 10 h); higher = more growth (less inhibition). To be noted: arabinose induction (level): High; compound 0.1 mM; raw OD600 reference: median of DMSO wells […], cell-free background 0.041. As for the experimental part:
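TESEC E. coli strains in which the native enzyme is deleted and replaced by arabinose-inducible Mtb Asd, DapB, CysH or TrpD, each grown in its selective medium. Strains were screened against the Prestwick library at 0.1 mM and 1% DMSO in 384-well format at low and high arabinose induction. Growth is read as OD600 after 10 h in triplicate.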
The molecule `CCCCOC(=O)c1ccc(N)cc1` [Butamben] returned a growth of 0.23 ± 0.086.
In turn, `COC(=O)Nc1nc2cc([S+]([O-])c3ccccc3)ccc2[nH]1` (stereo not given) [Oxfendazol] gave a growth of 0.173 ± 0.0069.
Turning to `CCN1CC(CCN2CCOCC2)C(c2ccccc2)(c2ccccc2)C1=O` (stereo not given) [Doxapram hydrochloride], the growth worked out at 0.205 ± 0.018.
Regarding `COc1cc(N)c(Cl)cc1C(=O)NC1CCN(Cc2ccccc2)CC1` [Clebopride maleate], the growth worked out at 0.2 ± 0.011.
The molecule `Cn1ccnc1S` [Methimazole] had a growth of 0.2 ± 0.0098.
For the molecule `CN(C)/N=N/c1[nH]cnc1C(N)=O` [Dacarbazine], the growth is 0.181 ± 0.012.
The same measure, in the same setting: next, `NC[C@@H]1O[C@H](O[C@H]2[C@@H](O)[C@H](O[C@@H]3[C@@H](O)[C@H](N)C[C@H](N)[C@H]3O[C@H]3O[C@H](CO)[C@@H](O)[C@H](O)[C@H]3N)O[C@@H]2CO)[C@H](N)[C@@H](O)[C@@H]1O` [Paromomycin sulfate]: 0.195 ± 0.0097.
On the same count and under the same terms, next, `C=CC1=C(C(=O)O)N2C(=O)[C@@H](NC(=O)/C(=N\OCC(=O)O)c3csc(N)n3)[C@H]2SC1` [Cefixime]: 0.0696 ± 0.022; `COc1ccc(CCN(C)CCCC(C#N)(c2ccc(OC)c(OC)c2)C(C)C)cc1OC` (stereo not given) [Verapamil hydrochloride]: 0.177 ± 0.017; `Cc1ccc(C)c(OCCCC(C)(C)C(=O)O)c1` [Gemfibrozil]: 0.161 ± 0.029.
Consider `CCCN(CCC)CCc1cccc2c1CC(=O)N2` [Ropinirole HCl], for which the growth is 0.198 ± 0.013.
In the case of `CC[C@H]1OC(=O)[C@H](C)[C@@H](O[C@H]2C[C@@](C)(OC)[C@@H](O)[C@H](C)O2)[C@H](C)[C@@H](O[C@@H]2O[C@H](C)C[C@H](N(C)C)[C@H]2O)[C@](C)(O)C[C@@H](C)CN(C)[C@H](C)[C@@H](O)[C@]1(C)O` [Azithromycin], the growth was 0.1 ± 0.088.
`O=C(CCNNC(=O)c1ccncc1)NCc1ccccc1` [Nialamide] had a growth of 0.217 ± 0.034.
Consider `Cc1cc2cc3c(C)cc(=O)oc3c(C)c2o1` [Trioxsalen], for which the growth amounted to 0.231 ± 0.032.
As to `COc1cc(NS(=O)(=O)c2ccc(N)cc2)nc(OC)n1` [Sulfadimethoxine], the growth was 0.192 ± 0.0042.
In turn, `CCN(CC)C(C)CN1c2ccccc2Sc2ccccc21` (stereo not given) [Ethopropazine hydrochloride] returned a growth of 0.2149 ± 0.0019.
As for `Cc1cccc(C)c1OCC(C)N` (stereo not given) [Mexiletine hydrochloride], the growth turned out to be 0.2 ± 0.013.
The molecule `CN(C)CC/C=C1/c2ccccc2Sc2ccc(Cl)cc21` [Chlorprothixene hydrochloride] gave a growth of 0.0467 ± 0.00076.
As for `OCCN1CCN(CCCN2c3ccccc3Sc3ccc(Cl)cc32)CC1` [Perphenazine], the growth is 0.0511 ± 0.001.
As for `COc1cc(C(=O)NS(=O)(=O)c2ccccc2C)ccc1Cc1cn(C)c2ccc(NC(=O)OC3CCCC3)cc12` [Zafirlukast], the growth was 0.179 ± 0.018.

The same assay, now with this note: arabinose induction (level): Low; compound 0.1 mM; raw OD600 reference: median of DMSO wells 0.227, cell-free background 0.041.
The molecule `CCCCOC(=O)c1ccc(N)cc1` [Butamben] registered a growth of 0.218 ± 0.07.
For the molecule `COC(=O)Nc1nc2cc([S+]([O-])c3ccccc3)ccc2[nH]1` (stereo not given) [Oxfendazol], the growth is 0.174 ± 0.042.
Take `CCN1CC(CCN2CCOCC2)C(c2ccccc2)(c2ccccc2)C1=O` (stereo not given) [Doxapram hydrochloride]: the growth was found to be 0.243 ± 0.017.
Regarding `COc1cc(N)c(Cl)cc1C(=O)NC1CCN(Cc2ccccc2)CC1` [Clebopride maleate], the growth turned out to be 0.223 ± 0.031.
On the same count and under the same terms, then `Cn1ccnc1S` [Methimazole], with 0.262 ± 0.04.
`CN(C)/N=N/c1[nH]cnc1C(N)=O` [Dacarbazine] displayed a growth of 0.213 ± 0.033.
Take `NC[C@@H]1O[C@H](O[C@H]2[C@@H](O)[C@H](O[C@@H]3[C@@H](O)[C@H](N)C[C@H](N)[C@H]3O[C@H]3O[C@H](CO)[C@@H](O)[C@H](O)[C@H]3N)O[C@@H]2CO)[C@H](N)[C@@H](O)[C@@H]1O` [Paromomycin sulfate]: the growth worked out at 0.26 ± 0.034.
`C=CC1=C(C(=O)O)N2C(=O)[C@@H](NC(=O)/C(=N\OCC(=O)O)c3csc(N)n3)[C@H]2SC1` [Cefixime]: the growth amounted to 0.0479 ± 0.0042.
Molecule `COc1ccc(CCN(C)CCCC(C#N)(c2ccc(OC)c(OC)c2)C(C)C)cc1OC` (stereo not given) [Verapamil hydrochloride] displayed a growth of 0.248 ± 0.044.
In the case of `Cc1ccc(C)c(OCCCC(C)(C)C(=O)O)c1` [Gemfibrozil], the growth amounted to 0.195 ± 0.055.
Consider `CCCN(CCC)CCc1cccc2c1CC(=O)N2` [Ropinirole HCl], for which the growth stood at 0.211 ± 0.025.
The molecule `CC[C@H]1OC(=O)[C@H](C)[C@@H](O[C@H]2C[C@@](C)(OC)[C@@H](O)[C@H](C)O2)[C@H](C)[C@@H](O[C@@H]2O[C@H](C)C[C@H](N(C)C)[C@H]2O)[C@](C)(O)C[C@@H](C)CN(C)[C@H](C)[C@@H](O)[C@]1(C)O` [Azithromycin] displayed a growth of 0.0998 ± 0.09.
Still for that read-out and setting: next, `O=C(CCNNC(=O)c1ccncc1)NCc1ccccc1` [Nialamide]: 0.249 ± 0.014; `Cc1cc2cc3c(C)cc(=O)oc3c(C)c2o1` [Trioxsalen]: 0.237 ± 0.012.
The molecule `COc1cc(NS(=O)(=O)c2ccc(N)cc2)nc(OC)n1` [Sulfadimethoxine] yielded a growth of 0.213 ± 0.015.
On to `CCN(CC)C(C)CN1c2ccccc2Sc2ccccc21` (stereo not given) [Ethopropazine hydrochloride], for which the growth was found to be 0.236 ± 0.015.
The molecule `Cc1cccc(C)c1OCC(C)N` (stereo not given) [Mexiletine hydrochloride] gave a growth of 0.288 ± 0.071.
Turning to `CN(C)CC/C=C1/c2ccccc2Sc2ccc(Cl)cc21` [Chlorprothixene hydrochloride], the growth came to 0.0463 ± 0.00046.
`OCCN1CCN(CCCN2c3ccccc3Sc3ccc(Cl)cc32)CC1` [Perphenazine] returned a growth of 0.0954 ± 0.078.
The same measure, in the same setting: next, `COc1cc(C(=O)NS(=O)(=O)c2ccccc2C)ccc1Cc1cn(C)c2ccc(NC(=O)OC3CCCC3)cc12` [Zafirlukast]: 0.213 ± 0.033.
